Assay results as given in the supplement of paper PMC11732987, “Enantioselective OTUD7B fragment discovery through chemoproteomics screening and high-throughput optimisation” (Communications Chemistry, 2025).

How the values were obtained:
Experiment in all cases: log2 ratio of Biotin-Ahx-Ub-VS probe labelling (fragment/DMSO); higher = less target engagement (more negative = stronger competition), active = hit call of the paper (q ≤ 0.05, log2 ratio ≤ -1)
Settings in all cases: compound concentration: 200 uM; treatment time: 3 h
USP19 = biological target: T1, USP19 (UniProt O94966)
T1 sequence (whole entry): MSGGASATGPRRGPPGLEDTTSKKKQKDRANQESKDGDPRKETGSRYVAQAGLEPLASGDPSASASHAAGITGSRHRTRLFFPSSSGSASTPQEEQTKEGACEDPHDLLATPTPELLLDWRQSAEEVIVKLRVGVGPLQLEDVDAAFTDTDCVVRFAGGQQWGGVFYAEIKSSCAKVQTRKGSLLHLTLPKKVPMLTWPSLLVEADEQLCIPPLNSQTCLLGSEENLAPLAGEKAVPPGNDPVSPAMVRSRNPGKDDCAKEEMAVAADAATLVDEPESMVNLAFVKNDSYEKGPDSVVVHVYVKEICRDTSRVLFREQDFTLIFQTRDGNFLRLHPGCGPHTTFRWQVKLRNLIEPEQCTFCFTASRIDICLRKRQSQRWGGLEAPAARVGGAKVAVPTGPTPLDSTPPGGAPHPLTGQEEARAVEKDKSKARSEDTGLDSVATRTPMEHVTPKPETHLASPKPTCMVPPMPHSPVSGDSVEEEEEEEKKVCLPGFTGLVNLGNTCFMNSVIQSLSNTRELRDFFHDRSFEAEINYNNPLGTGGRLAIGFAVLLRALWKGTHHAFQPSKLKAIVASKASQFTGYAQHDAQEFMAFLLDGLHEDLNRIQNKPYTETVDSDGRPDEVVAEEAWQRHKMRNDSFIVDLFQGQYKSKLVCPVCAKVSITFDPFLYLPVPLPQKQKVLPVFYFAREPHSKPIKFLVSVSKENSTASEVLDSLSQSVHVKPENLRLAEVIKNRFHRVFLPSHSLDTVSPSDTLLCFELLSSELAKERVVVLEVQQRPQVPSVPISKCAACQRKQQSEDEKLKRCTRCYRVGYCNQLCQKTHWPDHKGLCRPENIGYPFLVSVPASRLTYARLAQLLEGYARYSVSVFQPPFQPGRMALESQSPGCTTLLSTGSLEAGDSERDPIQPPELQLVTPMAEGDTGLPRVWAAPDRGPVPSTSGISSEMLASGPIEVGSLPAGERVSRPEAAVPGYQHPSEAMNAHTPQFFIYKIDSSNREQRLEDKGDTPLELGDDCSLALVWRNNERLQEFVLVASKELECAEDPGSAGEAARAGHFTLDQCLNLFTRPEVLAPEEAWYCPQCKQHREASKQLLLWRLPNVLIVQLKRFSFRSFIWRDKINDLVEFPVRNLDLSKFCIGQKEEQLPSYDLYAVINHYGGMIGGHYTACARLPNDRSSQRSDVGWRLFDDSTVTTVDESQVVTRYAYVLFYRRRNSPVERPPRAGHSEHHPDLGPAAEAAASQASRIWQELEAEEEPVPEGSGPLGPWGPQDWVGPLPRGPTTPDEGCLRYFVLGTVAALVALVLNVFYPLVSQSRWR
Method in brief: (§1)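 Values give the average log2 ratio of fragment to vehicle, assessed by unpaired t-test on global-median-normalised Spectronaut label-free quantities. Proteins needed ≥2 unique peptides. HEK293T lysate (495 µg per sample) was treated in triplicate with fragment at 200 µM or vehicle for 3 h and then with Biotin-Ahx-Ub-VS at 0.5 µM final for 1 h. Labelled DUBs were NeutrAvidin-enriched, digested and run by diaPASEF LC-MS/MS.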

USP22 = biological target: T2, USP22 (UniProt Q9UPT9)
T2 sequence (whole entry): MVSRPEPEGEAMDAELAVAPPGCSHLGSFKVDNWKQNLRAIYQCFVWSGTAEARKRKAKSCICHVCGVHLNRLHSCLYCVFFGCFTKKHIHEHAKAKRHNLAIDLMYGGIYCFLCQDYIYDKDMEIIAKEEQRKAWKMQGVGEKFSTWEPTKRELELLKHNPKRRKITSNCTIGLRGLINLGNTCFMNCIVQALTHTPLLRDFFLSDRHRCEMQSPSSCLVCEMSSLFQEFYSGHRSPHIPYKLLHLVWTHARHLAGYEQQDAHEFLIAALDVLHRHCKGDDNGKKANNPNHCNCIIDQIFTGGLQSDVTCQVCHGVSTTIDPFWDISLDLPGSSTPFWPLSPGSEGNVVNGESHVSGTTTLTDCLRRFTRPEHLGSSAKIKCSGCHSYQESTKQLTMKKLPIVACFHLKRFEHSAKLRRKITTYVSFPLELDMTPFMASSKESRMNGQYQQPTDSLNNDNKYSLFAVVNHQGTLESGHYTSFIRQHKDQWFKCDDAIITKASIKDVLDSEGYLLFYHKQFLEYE
Method in brief: as §1

USP24 = USP24 (UniProt Q9UPU5)
Method in brief: as §1

USP25 = biological target: T3, USP25 (UniProt Q9UHP3)
T3 sequence (whole entry): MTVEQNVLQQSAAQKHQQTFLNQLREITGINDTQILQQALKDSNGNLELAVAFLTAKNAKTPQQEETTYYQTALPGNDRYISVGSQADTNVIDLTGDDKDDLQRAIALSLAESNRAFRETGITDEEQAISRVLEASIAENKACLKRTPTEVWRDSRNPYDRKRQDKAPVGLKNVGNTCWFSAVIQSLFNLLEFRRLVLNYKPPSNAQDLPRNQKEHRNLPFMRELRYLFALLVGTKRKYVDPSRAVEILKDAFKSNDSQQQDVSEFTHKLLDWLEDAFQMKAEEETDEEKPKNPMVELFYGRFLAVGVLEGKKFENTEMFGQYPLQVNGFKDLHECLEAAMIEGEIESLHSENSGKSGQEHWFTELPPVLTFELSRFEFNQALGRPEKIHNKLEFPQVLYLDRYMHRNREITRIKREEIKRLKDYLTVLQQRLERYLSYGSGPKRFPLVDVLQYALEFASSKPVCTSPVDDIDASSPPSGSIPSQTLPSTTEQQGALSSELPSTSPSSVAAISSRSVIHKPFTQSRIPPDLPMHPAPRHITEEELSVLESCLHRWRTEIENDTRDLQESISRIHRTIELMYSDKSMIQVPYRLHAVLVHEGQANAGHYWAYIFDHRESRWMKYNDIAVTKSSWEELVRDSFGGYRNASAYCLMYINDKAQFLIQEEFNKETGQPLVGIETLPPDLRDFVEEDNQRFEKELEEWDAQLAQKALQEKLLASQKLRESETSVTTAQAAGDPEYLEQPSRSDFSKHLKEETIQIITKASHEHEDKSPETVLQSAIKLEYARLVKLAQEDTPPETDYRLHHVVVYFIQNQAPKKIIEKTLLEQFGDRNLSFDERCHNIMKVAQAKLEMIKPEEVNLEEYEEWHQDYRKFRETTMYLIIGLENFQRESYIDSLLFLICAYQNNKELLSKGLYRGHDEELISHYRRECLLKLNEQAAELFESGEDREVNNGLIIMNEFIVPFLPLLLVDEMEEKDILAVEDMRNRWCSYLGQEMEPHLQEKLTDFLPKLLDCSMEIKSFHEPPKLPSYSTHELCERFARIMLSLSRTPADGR
Method in brief: as §1

USP28 = biological target: T4, USP28 (UniProt Q96RU2)
T4 sequence (whole entry): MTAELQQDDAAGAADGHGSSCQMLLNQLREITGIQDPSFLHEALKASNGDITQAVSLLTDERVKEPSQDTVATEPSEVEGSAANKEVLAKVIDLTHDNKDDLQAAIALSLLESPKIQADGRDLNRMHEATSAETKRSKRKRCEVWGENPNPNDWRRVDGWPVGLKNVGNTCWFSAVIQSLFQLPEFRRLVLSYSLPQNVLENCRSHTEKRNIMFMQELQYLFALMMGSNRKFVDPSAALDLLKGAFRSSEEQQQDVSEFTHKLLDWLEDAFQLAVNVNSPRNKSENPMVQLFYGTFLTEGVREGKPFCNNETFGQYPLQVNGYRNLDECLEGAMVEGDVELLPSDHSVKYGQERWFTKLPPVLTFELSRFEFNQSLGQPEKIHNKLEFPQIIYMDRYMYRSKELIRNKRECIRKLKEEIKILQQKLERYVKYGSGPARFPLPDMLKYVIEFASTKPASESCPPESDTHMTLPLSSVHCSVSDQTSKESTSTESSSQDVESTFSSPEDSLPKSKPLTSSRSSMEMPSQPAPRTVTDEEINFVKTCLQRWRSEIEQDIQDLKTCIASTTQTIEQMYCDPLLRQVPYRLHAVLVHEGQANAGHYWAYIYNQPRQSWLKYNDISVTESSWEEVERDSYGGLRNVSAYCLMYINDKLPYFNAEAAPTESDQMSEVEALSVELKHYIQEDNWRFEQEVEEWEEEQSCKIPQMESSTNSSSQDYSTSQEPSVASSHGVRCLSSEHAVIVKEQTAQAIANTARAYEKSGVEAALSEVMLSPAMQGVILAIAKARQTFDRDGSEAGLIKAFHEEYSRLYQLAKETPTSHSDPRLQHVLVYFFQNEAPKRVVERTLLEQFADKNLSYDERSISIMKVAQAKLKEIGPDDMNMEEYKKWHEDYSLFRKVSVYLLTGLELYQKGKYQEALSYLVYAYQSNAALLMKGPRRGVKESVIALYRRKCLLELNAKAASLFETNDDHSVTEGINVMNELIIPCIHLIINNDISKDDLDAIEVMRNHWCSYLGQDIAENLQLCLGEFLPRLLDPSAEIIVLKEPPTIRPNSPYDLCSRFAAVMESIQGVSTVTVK
Method in brief: as §1

Measured: log2 ratio of Biotin-Ahx-Ub-VS probe labelling

Chain of USP24 (Q9UPU5 whole entry): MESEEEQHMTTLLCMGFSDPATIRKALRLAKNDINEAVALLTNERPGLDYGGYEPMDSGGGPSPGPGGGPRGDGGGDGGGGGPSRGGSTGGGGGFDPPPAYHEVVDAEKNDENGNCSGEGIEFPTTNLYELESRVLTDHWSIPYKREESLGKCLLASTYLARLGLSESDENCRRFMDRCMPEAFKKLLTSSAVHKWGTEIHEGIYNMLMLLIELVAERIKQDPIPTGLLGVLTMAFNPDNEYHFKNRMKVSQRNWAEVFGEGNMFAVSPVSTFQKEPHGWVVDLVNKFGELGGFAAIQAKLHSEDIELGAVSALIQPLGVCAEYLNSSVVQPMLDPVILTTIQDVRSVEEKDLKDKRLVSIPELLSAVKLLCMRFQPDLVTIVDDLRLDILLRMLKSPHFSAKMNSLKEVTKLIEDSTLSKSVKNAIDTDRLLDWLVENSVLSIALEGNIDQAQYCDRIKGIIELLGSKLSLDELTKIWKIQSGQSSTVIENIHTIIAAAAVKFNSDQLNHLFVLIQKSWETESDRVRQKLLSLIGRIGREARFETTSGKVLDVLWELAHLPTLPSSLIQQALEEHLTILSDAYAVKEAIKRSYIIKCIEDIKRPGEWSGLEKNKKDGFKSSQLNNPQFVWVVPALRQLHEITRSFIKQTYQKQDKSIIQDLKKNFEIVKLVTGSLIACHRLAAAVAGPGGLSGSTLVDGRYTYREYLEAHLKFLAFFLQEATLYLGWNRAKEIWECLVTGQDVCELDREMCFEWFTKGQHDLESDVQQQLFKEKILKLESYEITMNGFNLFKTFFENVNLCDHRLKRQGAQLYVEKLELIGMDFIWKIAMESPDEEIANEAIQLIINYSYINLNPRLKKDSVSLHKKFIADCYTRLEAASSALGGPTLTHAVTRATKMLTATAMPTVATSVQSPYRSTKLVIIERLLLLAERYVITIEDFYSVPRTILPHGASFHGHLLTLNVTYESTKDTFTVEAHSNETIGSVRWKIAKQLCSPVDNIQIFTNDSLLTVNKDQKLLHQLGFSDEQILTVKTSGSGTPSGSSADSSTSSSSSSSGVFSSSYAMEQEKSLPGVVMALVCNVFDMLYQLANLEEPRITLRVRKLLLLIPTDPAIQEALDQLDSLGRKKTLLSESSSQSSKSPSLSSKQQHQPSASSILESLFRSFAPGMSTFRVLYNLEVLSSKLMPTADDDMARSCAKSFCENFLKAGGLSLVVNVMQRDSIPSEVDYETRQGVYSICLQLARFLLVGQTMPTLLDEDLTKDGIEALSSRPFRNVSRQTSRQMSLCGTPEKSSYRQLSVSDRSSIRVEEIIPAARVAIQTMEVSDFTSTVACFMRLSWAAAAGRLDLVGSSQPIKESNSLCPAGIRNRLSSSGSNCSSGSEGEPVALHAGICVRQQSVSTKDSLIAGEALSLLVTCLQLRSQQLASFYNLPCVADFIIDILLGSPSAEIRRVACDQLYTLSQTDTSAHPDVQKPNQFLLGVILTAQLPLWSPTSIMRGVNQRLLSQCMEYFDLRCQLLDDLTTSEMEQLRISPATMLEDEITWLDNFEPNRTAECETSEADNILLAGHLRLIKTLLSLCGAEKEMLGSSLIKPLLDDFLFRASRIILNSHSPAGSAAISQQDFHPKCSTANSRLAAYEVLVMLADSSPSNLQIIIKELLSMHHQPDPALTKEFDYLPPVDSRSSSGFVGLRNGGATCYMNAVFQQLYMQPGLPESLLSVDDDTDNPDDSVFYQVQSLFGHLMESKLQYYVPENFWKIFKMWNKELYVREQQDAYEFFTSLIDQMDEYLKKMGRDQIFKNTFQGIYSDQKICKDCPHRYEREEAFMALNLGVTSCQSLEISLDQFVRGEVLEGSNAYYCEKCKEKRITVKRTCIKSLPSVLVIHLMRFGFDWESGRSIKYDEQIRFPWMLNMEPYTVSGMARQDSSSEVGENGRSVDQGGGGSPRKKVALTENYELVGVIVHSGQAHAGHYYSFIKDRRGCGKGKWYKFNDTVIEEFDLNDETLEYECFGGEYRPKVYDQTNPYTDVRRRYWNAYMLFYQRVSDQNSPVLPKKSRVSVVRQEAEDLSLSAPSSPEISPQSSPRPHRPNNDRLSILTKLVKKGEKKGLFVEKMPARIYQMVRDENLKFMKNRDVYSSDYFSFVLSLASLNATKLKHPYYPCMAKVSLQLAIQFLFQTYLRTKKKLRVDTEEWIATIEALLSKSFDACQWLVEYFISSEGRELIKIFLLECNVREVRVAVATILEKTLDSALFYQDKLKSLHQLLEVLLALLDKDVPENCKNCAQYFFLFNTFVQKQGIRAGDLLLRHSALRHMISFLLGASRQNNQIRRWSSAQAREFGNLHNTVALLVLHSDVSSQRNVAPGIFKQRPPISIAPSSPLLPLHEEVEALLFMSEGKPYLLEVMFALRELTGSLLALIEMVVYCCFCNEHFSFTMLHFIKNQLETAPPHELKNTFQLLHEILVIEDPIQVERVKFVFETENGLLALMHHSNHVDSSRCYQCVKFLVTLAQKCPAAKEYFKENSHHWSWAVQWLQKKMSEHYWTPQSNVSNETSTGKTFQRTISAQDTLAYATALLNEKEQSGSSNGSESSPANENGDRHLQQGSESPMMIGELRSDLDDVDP

CCN1C(=O)C2CN(C(=O)CCl)CCN2C1=O (stereo not given)
inactive: USP19 -0.175 | USP22 0.199 | USP24 -0.0184 | USP25 -0.141 | USP28 -0.324
